Data published in PubChem BioAssay.
Values joined by “and” are separate entries in the source; they are usually repeats but may differ in a detail not shown here. Identical values can stand only once. Active and inactive are the calls of the source.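 How the source made its calls, unless noted: active means normalized viability below 100% at a tested concentration; inactive means the rest.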

What was measured:
[1] = stimulators of nuclear beta-catenin in C2C12, primary screen, imaging, WNT3A-conditioned medium, mouse C2C12, NPC library (AID 1117326; in the data active means nuclear beta-catenin stimulation mostly above about 4.2%, no sharp cut-off; inactive means mostly below about 10%); conditions: stronger effect = higher value
[2] = stimulators of insulin release from INS-1E, primary screen, cell-based, 5 mM glucose, NPC library (AID 1117329;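 active means compound raises insulin release from rat beta cells at 5 mM glucose, no numeric limit stated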); conditions: rat INS-1E insulin secretion, at 10 µM, stronger effect = higher value
[3] = growth inhibition of GSK3B-pretreated HCT116 cells – cell-based, CellTiter-Glo, 0.2 to 20 µM (AID 1117336;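 active means compounds lowering colon cancer cell viability after pretreatment blocking the GSK3B kinase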); conditions: HCT116 viability after GSK3B inhibitor, at 20 µM, stronger effect = higher value
[4] = inhibition of endothelial tube formation, primary screen, imaging, VEGF stimulated, CD31 staining, tube area, NPC library (AID 1117340;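 active means compound that reduces growth-factor-driven endothelial tube area in a mixed cell culture, no cutoff stated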); conditions: VEGF-stimulated ADSC/ECFC co-culture, at 10 µM, stronger effect = higher value
[5] = glucagon-like peptide 1 release enhancers, primary assay, NCI-H716 cell line, NPC library (AID 1117341;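 active means compound raises GLP1 secretion from the human gut endocrine cells, with no numeric limit stated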); conditions: NCI-H716 cells, at 10 µM, stronger effect = higher value
[6] = HCT116 colon cancer cell growth inhibition, primary screen, CellTiter-Glo luminescence, NPC library (AID 1117342;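 active means compounds that lower survival of HCT116 colon cancer cells in the luminescence readout, no numeric limit stated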); conditions: at 20 µM (top of the series)
[7] = CellTiter-Glo luminescent readout of SW480 viability loss, NPC library primary (AID 1117343;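 active means compounds that lower viability of the colon cancer cells in the luminescence readout, with no numeric limit stated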); conditions: CellTiter-Glo luminescence; at 20 µM (top of the series)
[8] = decreased DLD-1 cellular survival, CellTiter-Glo luminescent readout, NPC compound collection, primary HTS (AID 1117346;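 active means compounds that lower survival of DLD-1 colon cancer cells in the luminescence readout, no cutoff given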); conditions: DLD-1 viability, CellTiter-Glo luminescence; at 20 µM (top of the series)
[9] = biological target: 6-phosphogluconate dehydrogenase, decarboxylating (Homo sapiens) (UniProt P52209); assay: 6PGD enzyme inhibitors, primary screen, biochemical, human, recombinant enzyme, NADPH absorbance (AID 1159550;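 active means at least 20% inhibition of 6-phosphogluconate dehydrogenase activity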); conditions: recombinant 6PGD, NADPH absorbance 341 nm; at 10 µM; stronger effect = higher value
[10] = modulation of C. elegans fzo-1 (AID 1259413; call rule not given here;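 further: fzo-1 mutant C. elegans worms in liquid wells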); conditions: C. elegans fzo-1 modulator screen, mean read-out; stronger effect = higher value
[11] = differential killing of epithelial or mesenchymal cells, primary screen, imaging, PC-3E GFP, TEM4-18 mCherry, co-culture (AID 1345086;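 active means compounds killing one labelled cell type while sparing the other, by normalised counts and ratio limits, not self-fluorescent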;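 further: cells exposed to compound for 72 h before imaging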;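 on red/green cell ratio (normalised): normalised mesenchymal count divided by normalised epithelial count so high means epithelial killing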); conditions: imaging cell counts, at 1 µM
[12] = survival rescue of mitochondrial mutant cells in low glucose, primary screen, MELAS cybrids, Rieske KO mouse fibroblasts, CellTiter-Glo (AID 1508586;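 active means mean z-score across replicates of 1.96 or higher in either the MELAS or the Rieske mutant cell line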;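 further: z relative to plate mean and SD of compound and empty wells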)
[13] = ovarian cancer cell viability with rucaparib, profiling panel, oncology-focused library, rucaparib conditional (AID 1508598); conditions: patient-derived ovarian cancer cells, CellTiter-Glo viability, 144 h, stronger effect = lower value
[14] = biological target: NAD(+) hydrolase SARM1 (Homo sapiens) (UniProt Q6SZW1); assay: SARM1 TIR NADase inhibitors, cell lysate, NAD-Glo luminescence (AID 1508614;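 active means compound whose remaining NAD level is above about 45 nM, limit read from the data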); conditions: SAM-TIR HEK293T lysate NADase, at 1 µM, stronger effect = higher value
[15] = biological target: Mitogen-activated protein kinase 7 (Homo sapiens) (UniProt Q13164); assay: ERK5 transactivation activators in reporter cells, primary screen, cell-based, HTS (AID 1508626;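 active means luciferase signal above three times the same-plate solvent-only control wells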;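 further: luciferase driven by Gal4-ERK5 fusion binding five Gal4 sites before minimal TATA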); conditions: HeLa Gal4-ERK5 transactivation, 18 h, at 5 µM, stronger effect = higher value
[16] = ICB984 medulloblastoma cell growth inhibition, synergistic combos for chromothripsis tumors, cisplatin or BGB combos (AID 1671451; call rule not given here;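 further: cells exposed for 96 hours before readout; 0% = vehicle DMSO and 100% = killing by high DMSO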); conditions: ICB984 medulloblastoma cells, drug combinations, stronger effect = higher value
[17] = system: F380Y; assay: modulators of BK channel variants, profiling panel, selectivity assay, cell-based, U2OS BacMam, thallium flux, beta subunits (AID 1259406;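 active means thallium flux through the channel raised or lowered by more than 3 SD from vehicle-only wells, actives on both sides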;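 further: initial slope of Thallos dye fluorescence rise after thallium is added; log ratio against the mean of 0.3% DMSO vehicle wells on the same plate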); conditions: at 30 µM
[18] = system: F380Y/beta1; assay: as above; conditions: at 30 µM
[19] = system: F380Y/beta2Delta; assay: as above; conditions: at 30 µM

Chain of NAD(+) hydrolase SARM1 (Homo sapiens) (Q6SZW1 whole entry, looked up, the tested form may be a part): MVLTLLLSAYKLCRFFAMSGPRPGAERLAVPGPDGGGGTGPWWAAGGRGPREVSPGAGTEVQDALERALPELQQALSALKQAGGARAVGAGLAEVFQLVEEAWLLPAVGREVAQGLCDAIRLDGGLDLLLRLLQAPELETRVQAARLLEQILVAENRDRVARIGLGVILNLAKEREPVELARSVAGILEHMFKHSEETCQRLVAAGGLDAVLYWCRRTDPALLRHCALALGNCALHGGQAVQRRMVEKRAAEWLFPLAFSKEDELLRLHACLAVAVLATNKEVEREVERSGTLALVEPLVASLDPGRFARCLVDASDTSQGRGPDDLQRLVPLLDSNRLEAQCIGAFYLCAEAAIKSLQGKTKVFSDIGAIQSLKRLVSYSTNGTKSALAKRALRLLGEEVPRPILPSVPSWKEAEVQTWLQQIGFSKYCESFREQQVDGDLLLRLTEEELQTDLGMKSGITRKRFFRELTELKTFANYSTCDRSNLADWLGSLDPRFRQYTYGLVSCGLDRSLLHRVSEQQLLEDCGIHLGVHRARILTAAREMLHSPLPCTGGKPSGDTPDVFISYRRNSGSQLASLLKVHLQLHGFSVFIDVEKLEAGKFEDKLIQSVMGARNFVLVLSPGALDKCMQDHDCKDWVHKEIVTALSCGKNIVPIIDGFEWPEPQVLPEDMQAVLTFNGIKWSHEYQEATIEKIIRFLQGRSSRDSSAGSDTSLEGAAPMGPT
Chain of 6-phosphogluconate dehydrogenase, decarboxylating (Homo sapiens) (P52209 whole entry, looked up): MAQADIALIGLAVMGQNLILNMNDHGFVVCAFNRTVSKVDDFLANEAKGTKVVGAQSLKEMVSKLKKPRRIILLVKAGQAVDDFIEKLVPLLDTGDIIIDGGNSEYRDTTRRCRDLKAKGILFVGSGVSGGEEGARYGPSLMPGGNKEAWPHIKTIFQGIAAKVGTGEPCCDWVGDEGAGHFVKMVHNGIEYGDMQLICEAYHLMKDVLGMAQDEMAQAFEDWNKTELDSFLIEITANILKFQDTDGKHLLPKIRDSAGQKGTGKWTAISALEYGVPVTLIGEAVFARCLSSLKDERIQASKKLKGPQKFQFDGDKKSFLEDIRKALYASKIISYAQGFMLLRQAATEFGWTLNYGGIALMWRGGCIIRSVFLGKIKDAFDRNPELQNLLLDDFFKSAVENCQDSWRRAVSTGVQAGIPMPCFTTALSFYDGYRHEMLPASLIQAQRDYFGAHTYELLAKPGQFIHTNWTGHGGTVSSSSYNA
Chain of Mitogen-activated protein kinase 7 (Homo sapiens) (Q13164 whole entry, looked up, the tested form may be a part): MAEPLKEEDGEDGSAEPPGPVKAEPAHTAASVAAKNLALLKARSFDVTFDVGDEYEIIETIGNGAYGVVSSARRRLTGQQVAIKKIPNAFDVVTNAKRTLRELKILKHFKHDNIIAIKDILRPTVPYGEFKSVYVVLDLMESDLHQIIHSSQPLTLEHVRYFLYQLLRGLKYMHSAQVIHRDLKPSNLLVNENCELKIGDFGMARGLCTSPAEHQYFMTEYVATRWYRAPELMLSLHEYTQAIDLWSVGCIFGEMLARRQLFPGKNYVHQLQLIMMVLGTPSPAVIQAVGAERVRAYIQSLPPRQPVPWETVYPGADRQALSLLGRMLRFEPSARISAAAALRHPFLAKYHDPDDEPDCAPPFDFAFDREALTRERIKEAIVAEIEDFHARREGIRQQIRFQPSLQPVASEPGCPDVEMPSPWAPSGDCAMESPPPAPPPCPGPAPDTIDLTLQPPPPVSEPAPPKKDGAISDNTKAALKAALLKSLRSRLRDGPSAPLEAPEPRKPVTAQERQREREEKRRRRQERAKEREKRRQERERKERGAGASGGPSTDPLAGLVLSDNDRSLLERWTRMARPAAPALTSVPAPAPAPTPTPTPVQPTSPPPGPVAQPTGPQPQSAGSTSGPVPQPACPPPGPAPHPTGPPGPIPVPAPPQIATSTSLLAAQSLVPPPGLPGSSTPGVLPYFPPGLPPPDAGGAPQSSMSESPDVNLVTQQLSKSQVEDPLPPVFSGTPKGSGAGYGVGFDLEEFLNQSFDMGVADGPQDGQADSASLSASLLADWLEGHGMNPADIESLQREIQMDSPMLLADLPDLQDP

O=c1[nH]cc(F)c(=O)[nH]1
nuclear beta-catenin stimulation ([1]; at 10 µM): 6.3% (inactive) | nuclear beta-catenin stimulation ([1]; stimulation, at 2 µM): 1.7% | insulin secretion stimulation [2]: -3% (inactive) | viability decrease [3]: 87.4% (active) | tube area decrease [4]: 56.6% (active) | GLP1 secretion stimulation [5]: -0.1% (inactive) | inhibition of viability [6]: 75.1% (active) | viability decrease (inhibition) [7]: 28.6% (inactive) | viability decrease (inhibition) [8]: 26.6% (inactive) | inhibition [9]: -1.95% (inactive) | mean signal [10]: 262 (inactive) | red/green cell ratio (normalised) ([11]; actives lie on both sides, counts scaled to control wells, 1 = unselective): 0.94 (inactive) | normalised cell number ([11]; measured here: epithelial PC-3E GFP cell survival): 0.82 | normalised cell number ([11]; measured here: mesenchymal TEM4-18 mCherry cell survival): 0.77 | z-score ([12]; MELAS cybrid survival, CellTiter-Glo 48 h, stronger effect = higher value): -0.415 (inactive) and 0.96 (inactive) and 1.17 | z-score ([12]; Rieske KO mouse fibroblast survival, CellTiter-Glo 72 h): 0.32 and 1.37 and 2.42 | viability ([13]; at 0.000305 µM, OCI-C5x cells, with rucaparib 10 µM, 100% = cells with rucaparib alone): 118% (inactive) | viability ([13]; at 0.000305 µM, OCI-C5x cells, without rucaparib): 111% (inactive) | viability ([13]; at 0.000305 µM, OCI-P5x cells, with rucaparib 20 µM, 100% = cells with rucaparib alone): 113% (inactive) | viability ([13]; at 0.000305 µM, OCI-P5x cells, without rucaparib): 111% (inactive) | viability ([13]; at 0.00122 µM, OCI-C5x cells, with rucaparib 10 µM, 100% = cells with rucaparib alone): 121% (inactive) | viability ([13]; at 0.00122 µM, OCI-C5x cells, without rucaparib): 108% (inactive) | viability ([13]; at 0.00122 µM, OCI-P5x cells, with rucaparib 20 µM, 100% = cells with rucaparib alone): 115% (inactive) | viability ([13]; at 0.00122 µM, OCI-P5x cells, without rucaparib): 115% (inactive) | viability ([13]; at 0.00488 µM, OCI-C5x cells, with rucaparib 10 µM, 100% = cells with rucaparib alone): 115% (inactive) | viability ([13]; at 0.00488 µM, OCI-C5x cells, without rucaparib): 115% (inactive) | viability ([13]; at 0.00488 µM, OCI-P5x cells, with rucaparib 20 µM, 100% = cells with rucaparib alone): 104% (inactive) | viability ([13]; at 0.00488 µM, OCI-P5x cells, without rucaparib): 98.7% (active) | viability ([13]; at 0.0195 µM, OCI-C5x cells, with rucaparib 10 µM, 100% = cells with rucaparib alone): 129% (inactive) | viability ([13]; at 0.0195 µM, OCI-C5x cells, without rucaparib): 101% (inactive) | viability ([13]; at 0.0195 µM, OCI-P5x cells, with rucaparib 20 µM, 100% = cells with rucaparib alone): 111% (inactive) | viability ([13]; at 0.0195 µM, OCI-P5x cells, without rucaparib): 106% (inactive) | viability ([13]; at 0.0781 µM, OCI-C5x cells, with rucaparib 10 µM, 100% = cells with rucaparib alone): 103% (inactive) | viability ([13]; at 0.0781 µM, OCI-C5x cells, without rucaparib): 102% (inactive) | viability ([13]; at 0.0781 µM, OCI-P5x cells, with rucaparib 20 µM, 100% = cells with rucaparib alone): 106% (inactive) | viability ([13]; at 0.0781 µM, OCI-P5x cells, without rucaparib): 102% (inactive) | viability ([13]; at 0.313 µM, OCI-C5x cells, with rucaparib 10 µM, 100% = cells with rucaparib alone): 121% (inactive) | viability ([13]; at 0.313 µM, OCI-C5x cells, without rucaparib): 105% (inactive) | viability ([13]; at 0.313 µM, OCI-P5x cells, with rucaparib 20 µM, 100% = cells with rucaparib alone): 99.1% (active) | viability ([13]; at 0.313 µM, OCI-P5x cells, without rucaparib): 100% (inactive) | viability ([13]; at 1.25 µM, OCI-C5x cells, with rucaparib 10 µM, 100% = cells with rucaparib alone): 145% (inactive) | viability ([13]; at 1.25 µM, OCI-C5x cells, without rucaparib): 123% (inactive) | viability ([13]; at 1.25 µM, OCI-P5x cells, with rucaparib 20 µM, 100% = cells with rucaparib alone): 99.6% (active) | viability ([13]; at 1.25 µM, OCI-P5x cells, without rucaparib): 102% (inactive) | viability ([13]; at 5 µM, OCI-C5x cells, with rucaparib 10 µM, 100% = cells with rucaparib alone): 236% (inactive) | viability ([13]; at 5 µM, OCI-C5x cells, without rucaparib): 146% (inactive) | viability ([13]; at 5 µM, OCI-P5x cells, with rucaparib 20 µM, 100% = cells with rucaparib alone): 82.4% (active) | viability ([13]; at 5 µM, OCI-P5x cells, without rucaparib): 73.4% (active) | remaining NAD [14]: 10 nM (inactive) | luciferase signal [15]: 80 AU (inactive) | inhibition ([16]; BGB IC20 combo, at 0.005 µM): -34.1% | inhibition ([16]; BGB IC40 combo, at 0.005 µM): -27.4% | inhibition ([16]; BGB IC40 combo, at 0.05 µM): 5.15% | inhibition ([16]; at 0.5 µM): 0.32% (inactive) | inhibition ([16]; cisplatin combo, at 0.05 µM): 5.15% | inhibition ([16]; cisplatin combo, at 0.5 µM): 7.66% | inhibition ([16]; cisplatin combo, at 5 µM): -4.18% | inhibition ([16]; measured here: 5 uM single agent, at 5 µM): -20.2% | log fold change Tl+ flux [17]: -0.0334 (inactive) | log fold change Tl+ flux [18]: 0.0119 (inactive) | log fold change Tl+ flux [19]: -0.0613 (inactive)
